HT1080-NT tox = qHTS for induction of synthetic lethality in tumor cells producing 2HG: qHTS for the HT-1080-NT fibrosarcoma cell line; HT-1080-NT fibrosarcoma viability, CellTiter-Glo ATP luminescence, 48 h; AID 686970, 2013; Potency, µM (series often up to 46.1 µM), without a hit: top-dose activity, negative = less viability, usual class: cytotoxic; 1.6% of 360,000 active;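 note: NT is the 2HG producing partner of a matched IDH1 knockdown line; 0% = DMSO-treated cells and -100% = media-only wells without cells; nearly all actives have a fitted effect of over 55% in size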
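Fibrosarcoma NT cells, 750 per well in 5% FBS RPMI, were exposed to compound for 48 hours. Viability: CellTiter-Glo luminescence.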
KB-V1 cytotox = qHTS assay for MDR1-selective chemotherapeutics: Primary screen using the drug-selected MDR subline cells KB-V1. 3.4% of 400,000 active. AID 1347076, 2019. Potency, µM (highest dose often 46.1 µM), hits mostly cytotoxic. KB-V1 MDR cells viability, CellTiter-Glo, 72 h; note: % is set by controls: 0 for no effect and ±100 for the full control effect; nearly all actives have a fitted effect of over 60% in size
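Drug-selected KB-V1 cells, grown in DMEM lacking phenol red with 10% FBS, receive compound titrations; after three days at 37 degrees C, surviving cell ATP is quantified by CellTiter-Glo luminescence and responses normalized and curve-fitted.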
KB-3-1 cytotox = qHTS assay for MDR1-selective chemotherapeutics: Primary screen using the parental adenocarcinoma cell KB-3-1 | KB-3-1 viability, CellTiter-Glo ATP luminescence, 72 h | AID 1347075, 2019 | 1.4% of 400,000 active | Potency, µM (series often up to 46.1 µM), most hits filed as cytotoxic; note: % is set by controls: 0 for no effect and ±100 for the full control effect; nearly all actives have a fitted effect of over 60% in size
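Cytotoxicity measured as CellTiter-Glo luminescence after 72 h at 37 C. Compound titrations were pinned onto drug-naive KB-3-1 parental adenocarcinoma cells grown in DMEM with 10% FBS, and normalized data fitted to concentration-response curves.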
MCF10A rereplic = A quantitative high throughput screen for small molecules that induce DNA re-replication in MCF 10a normal breast cells; MCF 10A DNA re-replication, Hoechst nuclear intensity, 48 h; 2.9% of 350,000 active; Potency, µM (top dose mostly 46.1 µM), without a hit: at the highest dose activity, positive = re-replication, usual class: activators; AID 624296, 2012; note: % of control where 0% means no effect; nearly all actives have a fitted effect of over 50% in size
SW480 rerep = A quantitative high throughput screen for small molecules that induce DNA re-replication in SW480 colon adenocarcinoma cells; Potency, µM (doses to about 46.1 µM), for inactives: at the highest dose re-replication activation, actives largely listed as activators; SW480 DNA re-replication, Hoechst DNA content imaging, 48 h; 1.8% of 340,000 active; AID 624297, 2012; note: % of control where 0% means no effect; nearly all actives have a fitted effect of over 55% in size
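Image-based read-out: total Hoechst fluorescence of nuclei (405 nm excitation, 500-530 nm emission), with hits raising the fraction of high-intensity nuclei. SW480 colon cells incubated 48 hr with compounds at 37 C.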
HT1080 IDH1KD tx = qHTS for induction of synthetic lethality in tumor cells producing 2HG: qHTS for the HT-1080-IDH1KD cell line; HT-1080 IDH1 knockdown viability, ATP luminescence, 48 h; Potency, µM (top dose mostly 46.1 µM), for inactives: at the highest dose activity, negative = toxicity, most hits filed as cytotoxic; 2% of 360,000 active; AID 686971, 2013;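 note: 0% = DMSO wells and -100% = cell-free medium wells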
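Assay cells: HT-1080 with IDH1 knockdown, 750 per well, RPMI/5% FBS. Exposure: 48 h at 37 °C following 2 h pre-incubation. Read: CellTiter-Glo luminescence; fitted concentration-response, curve class assigned.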
Starred values were filed as active, the others as inactive. Shown are actives, neighbours in structure and some others; about 8% of the full set was active somewhere. Calls come from the whole dose curve; as a rule, active = well fitted curve in the direction sought with a large enough effect; inconclusive = small, poorly fitted or top-dose-only effect, or another doubt; inactive = no such curve, though single readings can be large; an effect the other way counts as inactive or inconclusive. Potency is the fitted concentration of half-maximal effect.

`CSc1ccccc1NC(=O)CN1c2ccccc2CC1C` (configuration not stated) gave HT1080-NT tox -4%, KB-V1 cytotox inactive, KB-3-1 cytotox inactive, MCF10A rereplic inconclusive, SW480 rerep 8.2µM* and HT1080 IDH1KD tx -11%.
`CC(=O)Nc1c(-c2ccccc2)nc2cc(C)ccn12` gave HT1080-NT tox 5%, KB-V1 cytotox inactive, KB-3-1 cytotox inactive, MCF10A rereplic inconclusive, SW480 rerep -1% and HT1080 IDH1KD tx 15%.
For CCCCCCNC(=O)c1c[nH]c2ccc(S(=O)(=O)N(C)c3ccc(C(C)C)cc3)cc2c1=O the results were KB-V1 cytotox inactive and KB-3-1 cytotox inactive.
For COc1cccc(C2=NOC(C(=O)Nc3cc(OC)c(OC)c(OC)c3)C2)c1 (configuration not stated) the results were HT1080-NT tox 0%, KB-V1 cytotox 21µM*, KB-3-1 cytotox inactive, MCF10A rereplic inconclusive, SW480 rerep -4% and HT1080 IDH1KD tx -29%.
Screening O=C(N/N=C1\CCc2ccccc21)c1ccccc1O returned HT1080-NT tox inconclusive, KB-V1 cytotox 21µM*, KB-3-1 cytotox inactive, MCF10A rereplic -7%, SW480 rerep 2% and HT1080 IDH1KD tx inconclusive.
Screening NC(=Nc1ccccc1)N(c1ccccc1)c1ccccc1 returned HT1080-NT tox -1%, KB-V1 cytotox inactive, KB-3-1 cytotox inactive, MCF10A rereplic 12µM*, SW480 rerep inconclusive and HT1080 IDH1KD tx -17%.
For COc1ccc(NC(=O)Nc2ccccc2C(N)=O)cc1OC the results were HT1080-NT tox 4%, KB-V1 cytotox inactive, KB-3-1 cytotox inactive, MCF10A rereplic 4%, SW480 rerep 0% and HT1080 IDH1KD tx -15%.
CCc1noc(C)c1C(=O)N1CCCC(N2CCN(c3ccccc3F)CC2)C1 (configuration not stated) was read as HT1080-NT tox 2%, KB-V1 cytotox inactive, KB-3-1 cytotox inactive, MCF10A rereplic 0%, SW480 rerep 9% and HT1080 IDH1KD tx -6%.
Screening CCn1c(SCC(=O)NNC(=O)Cc2ccccc2)nnc1-c1ccncc1 returned HT1080-NT tox 16%, KB-V1 cytotox inactive, KB-3-1 cytotox inactive, MCF10A rereplic 15%, SW480 rerep -25% and HT1080 IDH1KD tx 10%.
Cc1ccccc1NC(=O)c1cccc(Cn2cc(Br)c([N+](=O)[O-])n2)c1 was read as HT1080-NT tox -5%, KB-V1 cytotox inactive, KB-3-1 cytotox inactive, MCF10A rereplic 3%, SW480 rerep 1% and HT1080 IDH1KD tx -21%.
Screening Cc1c(C(=O)O)sc2nc(/C=C/c3ccccc3OC(F)F)[nH]c(=O)c12 returned HT1080-NT tox -8%, KB-V1 cytotox inactive, KB-3-1 cytotox inactive, MCF10A rereplic 26µM*, SW480 rerep 23µM* and HT1080 IDH1KD tx 21%.
`CCOC(=O)C1(CCOc2ccccc2)CCN(Cc2cccc3c2OCO3)CC1` gave HT1080-NT tox 21µM*, KB-V1 cytotox inconclusive, KB-3-1 cytotox inconclusive, MCF10A rereplic inconclusive, SW480 rerep inconclusive and HT1080 IDH1KD tx inconclusive.
`Fc1ccc(-n2c(-c3ccc4c(c3)OCO4)n[nH]c2=S)cc1Cl` gave HT1080-NT tox 14%, KB-V1 cytotox inactive, KB-3-1 cytotox inactive, MCF10A rereplic -3%, SW480 rerep -5% and HT1080 IDH1KD tx 16%.
`O=S(=O)(Nc1cccc(-c2cn3cccnc3n2)c1)c1ccc(F)cc1` gave HT1080-NT tox -1%, KB-V1 cytotox 21µM*, KB-3-1 cytotox inactive, MCF10A rereplic 0%, SW480 rerep -2% and HT1080 IDH1KD tx -2%.
